PubChem BioAssay (Tox21)
Records with an inconclusive call do not appear. Calls of active or inactive are those of the source. Unless noted, calls come from the whole dose curve; as a rule, active = well fitted curve in the direction sought with a large enough effect in the repeat runs; inconclusive = weak or mixed curves; inactive = no such curve, though single readings can be large; an effect the other way counts as inactive or inconclusive.
% is set by controls: 0 for no effect and ±100 for the full control effect.

Biological target: Nuclear receptor subfamily 1 group I member 3 (Homo sapiens) (UniProt Q14994)
Sequence (Q14994 whole entry, looked up): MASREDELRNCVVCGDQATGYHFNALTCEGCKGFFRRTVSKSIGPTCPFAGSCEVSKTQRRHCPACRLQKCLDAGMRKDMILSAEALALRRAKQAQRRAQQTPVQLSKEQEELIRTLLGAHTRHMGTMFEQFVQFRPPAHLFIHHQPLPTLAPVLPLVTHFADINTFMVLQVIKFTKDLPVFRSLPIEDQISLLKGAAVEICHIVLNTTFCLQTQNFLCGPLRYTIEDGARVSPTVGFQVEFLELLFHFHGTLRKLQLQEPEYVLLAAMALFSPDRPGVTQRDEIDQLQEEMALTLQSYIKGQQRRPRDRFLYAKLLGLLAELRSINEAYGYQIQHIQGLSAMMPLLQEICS
Assay: qHTS assay to identify small molecule antagonists of the constitutive androstane receptor (CAR) signaling pathway (AID 1224838);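 note: HepG2 cells stably expressing hCAR with CYP2B6 luciferase reporter stimulated by CITCO; nearly all actives have a fitted effect of over 40% in size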
Conditions: HepG2-CYP2B6-hCAR luciferase, CITCO-stimulated, 24 h; series mostly up to 92.4 µM; activity, negative = inhibition: at the top concentration
Procedure, shortened: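 Quantitative HTS in double-stable HepG2-CYP2B6-hCAR cells. After 4 h plating, cells get compound (15 concentrations) and CITCO at 50 nM final, incubate 24 h at 37 C, then ONE-Glo luminescence is read.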
For `CC1(C)OC[C@@H](COC(=O)CCc2ccc(OC[C@@H](O)CNCCNC(=O)N3CCOCC3)cc2)O1`, the “activity, negative = inhibition” value was -11% [at 42.5 µM] (inactive). For `CN(C)CCN(C)CCN(C)C`, the “activity, negative = inhibition” value was -1.64% (inactive). For `CN(C)C(=O)Oc1cccc([N+](C)(C)C)c1`, the “activity, negative = inhibition” value was -12.8% [at 42.5 µM] (inactive). In the case of `CCCOC(=O)CC`, the “activity, negative = inhibition” value is reported as -17.5% (inactive). In the case of `CC1CCC(CO)CC1` (stereo not given), the “activity, negative = inhibition” value is reported as -4.35% (inactive). For `CC(C)CC(C)(N)C#N` (stereo not given), the “activity, negative = inhibition” value was -12% (inactive). In the case of `C1CCC2(CCCCO2)OC1`, the “activity, negative = inhibition” value is reported as 2.58% (inactive). With `COCCOC[C@H](CC1(C(=O)NC2CCC(C(=O)O)CC2)CCCC1)C(=O)Oc1ccc2c(c1)CCC2` (stereo not given in full) the “activity, negative = inhibition” value was -4.8% (inactive). With `CN(C)CCCCCCN(C)C` the “activity, negative = inhibition” value was 5.74% (inactive). For `CCCO[Si](OCCC)(OCCC)OCCC`, the “activity, negative = inhibition” value was 3.89% (inactive). For `COc1ccccc1OCC1CNC(=O)O1` (stereo not given), the “activity, negative = inhibition” value was -15.8% [at 42.5 µM] (inactive). In the case of `[O-][n+]1cccc(CO)c1`, the “activity, negative = inhibition” value is reported as -16.8% [at 42.5 µM] (inactive). In the case of `CC(C)C1CCC(O)CC1` (stereo not given), the “activity, negative = inhibition” value is reported as -23.1% (inactive). For `O=C1c2ccccc2C(=O)c2cc(O)ccc21`, the “activity, negative = inhibition” value was 191% (inactive). For `CCCCOCCOC(=O)COc1cc(Cl)c(Cl)cc1Cl`, the “activity, negative = inhibition” value was 13.4% (inactive). With `CC(C)COC(=O)c1ccc(N)cc1` the “activity, negative = inhibition” value was 191% [at 42.5 µM] (inactive). In the case of `COc1cc(C(=O)NCc2ccc(OCCN(C)C)cc2)cc(OC)c1OC`, the “activity, negative = inhibition” value is reported as 21.1% [at 42.5 µM] (inactive). For `COC(=O)C1=C(C)NC(C)=C(C(=O)OC(C)C)C1c1cccc2nonc12` (stereo not given), the “activity, negative = inhibition” value was 130% [at 42.5 µM] (inactive). With `NCCCC[C@H](N[C@@H](CCc1ccccc1)C(=O)O)C(=O)N1CCC[C@H]1C(=O)O` the “activity, negative = inhibition” value was 3.43% [at 42.5 µM] (inactive). In the case of `O=C(c1ccccc1O)c1ccccc1O`, the “activity, negative = inhibition” value is reported as 40.2% (inactive). With `NC(=O)Cc1cccc2ccccc12` the “activity, negative = inhibition” value was 22.1% (inactive). In the case of `C=C(C)C(=O)OCCOCCOCCOCCOC(=O)C(=C)C`, the “activity, negative = inhibition” value is reported as 61.1% (inactive). In the case of `CCCC[N+](C)(CCCC)CCCC`, the “activity, negative = inhibition” value is reported as -5.89% (inactive). With `O=Cc1cccc(Br)c1` the “activity, negative = inhibition” value was 14.8% (inactive).

Biological target: Nuclear receptor subfamily 1 group I member 3 (Homo sapiens) (UniProt Q14994)
Assay: qHTS assay to identify small molecule agonists of the constitutive androstane receptor (CAR) signaling pathway (AID 1224839); note: nearly all actives have a fitted effect of over 15% in size; note: potency is the fitted concentration of half-maximal effect;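 for activation: HepG2 cells stably carrying human CAR and a CYP2B6 luciferase reporter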
Conditions: HepG2 hCAR CYP2B6-luciferase, agonist mode, 24 h; series mostly up to 92.4 µM; activation: at the top concentration
Procedure, shortened: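 Stable hCAR/CYP2B6-2.2kb HepG2 line in DMEM with 10% FBS; compounds (15 concentrations) and 0.75 uM PK11195 final, 24 h at 37 C/5% CO2, then ONE-Glo luminescence after 30 min.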
In the case of `CC1(C)OC[C@@H](COC(=O)CCc2ccc(OC[C@@H](O)CNCCNC(=O)N3CCOCC3)cc2)O1`, the “activation” value is reported as 2.21% [at 42.5 µM] (inactive). In the case of `CN(C)CCN(C)CCN(C)C`, the “activation” value is reported as -1.66% (inactive). With `CN(C)C(=O)Oc1cccc([N+](C)(C)C)c1` the “activation” value was -1.28% [at 42.5 µM] (inactive). For `CCCOC(=O)CC`, the “activation” value was -2.66% (inactive). With `CC1CCC(CO)CC1` (stereo not given) the “activation” value was -4.84% (inactive). For `CC(C)CC(C)(N)C#N` (stereo not given), the “activation” value was -4.47% (inactive). In the case of `C1CCC2(CCCCO2)OC1`, the “activation” value is reported as 1.93% (inactive). With `COCCOC[C@H](CC1(C(=O)NC2CCC(C(=O)O)CC2)CCCC1)C(=O)Oc1ccc2c(c1)CCC2` (stereo not given in full) the “activation” value was -0.38% (inactive). In the case of `CN(C)CCCCCCN(C)C`, the “activation” value is reported as -0.583% (inactive). With `CCCO[Si](OCCC)(OCCC)OCCC` the “activation” value was -0.67% (inactive). In the case of `COc1ccccc1OCC1CNC(=O)O1` (stereo not given), the “activation” value is reported as 0.289% [at 42.5 µM] (inactive). In the case of `[O-][n+]1cccc(CO)c1`, the “activation” value is reported as 0.322% [at 42.5 µM] (inactive). In the case of `CC(C)C1CCC(O)CC1` (stereo not given), the “activation” value is reported as -1.97% (inactive). For `O=C1c2ccccc2C(=O)c2cc(O)ccc21`, the Potency was 54.5 µM (active). In the case of `CCCCOCCOC(=O)COc1cc(Cl)c(Cl)cc1Cl`, the “activation” value is reported as 0.0002% (inactive). With `COc1cc(C(=O)NCc2ccc(OCCN(C)C)cc2)cc(OC)c1OC` the “activation” value was -0.0408% [at 42.5 µM] (inactive). With `O=C(c1ccccc1O)c1ccccc1O` the “activation” value was 8.34% (inactive). With `NC(=O)Cc1cccc2ccccc12` the “activation” value was -0.555% (inactive). For `C=C(C)C(=O)OCCOCCOCCOCCOC(=O)C(=C)C`, the “activation” value was 5.28% (inactive). With `COc1cc(C)nc(-n2nc(C)cc2OC)n1` the “activation” value was 3.71% [at 42.5 µM] (inactive). For `CCCC[N+](C)(CCCC)CCCC`, the “activation” value was -0.383% (inactive). In the case of `O=Cc1cccc(Br)c1`, the “activation” value is reported as 4.13% (inactive).

System: not listed separately
Assay: qHTS assay to identify small molecule antagonists of the estrogen related receptor signaling pathway with the pleiotropic PPARgamma coactivator (PGC) from Tox21 10K library - cell viability counter screen (AID 1224840; active = well fitted cell-killing curve with a large enough effect in the repeat runs, not every such curve was filed as active; note: nearly all actives have a fitted effect of over 40% in size)
Conditions: PGC/ERR reporter cells viability, CellTiter-Fluor, 17.5 h; series mostly up to 92.4 µM; viability change, negative = cytotoxic: at the top concentration
Procedure, shortened: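 Compounds in DMSO, alongside positive and negative controls, were pinned onto PGC/ERR cells (2,000 per well). Exposure lasted 17.5 hours at 37 C, followed by a 30-minute CellTiter-Fluor incubation and fluorescence reading.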
In the case of `CC1(C)OC[C@@H](COC(=O)CCc2ccc(OC[C@@H](O)CNCCNC(=O)N3CCOCC3)cc2)O1`, the “viability change, negative = cytotoxic” value is reported as 19.9% [at 42.5 µM] (inactive). In the case of `CN(C)CCN(C)CCN(C)C`, the “viability change, negative = cytotoxic” value is reported as -7.35% (inactive). For `CC1CCC(CO)CC1` (stereo not given), the “viability change, negative = cytotoxic” value was -1.19% (inactive). With `CC(C)CC(C)(N)C#N` (stereo not given) the “viability change, negative = cytotoxic” value was 7.1% (inactive). For `C1CCC2(CCCCO2)OC1`, the “viability change, negative = cytotoxic” value was 4.4% (inactive). For `CN(C)CCCCCCN(C)C`, the “viability change, negative = cytotoxic” value was 10.4% (inactive). With `CCCn1cc[n+](C)c1C` the “viability change, negative = cytotoxic” value was 1.9% (inactive). For `CCCO[Si](OCCC)(OCCC)OCCC`, the “viability change, negative = cytotoxic” value was 7.06% (inactive). In the case of `NC(=O)NC1N=C([O][Al])NC1=O` (stereo not given), the “viability change, negative = cytotoxic” value is reported as -2.7% [at 42.5 µM] (inactive). For `COc1ccccc1OCC1CNC(=O)O1` (stereo not given), the “viability change, negative = cytotoxic” value was 3.27% [at 42.5 µM] (inactive). In the case of `O=C(O)CNC(=O)c1ccccc1`, the “viability change, negative = cytotoxic” value is reported as 13% [at 42.5 µM] (inactive). With `CC(C)C1CCC(O)CC1` (stereo not given) the “viability change, negative = cytotoxic” value was 4.94% (inactive). For `CCOC(=O)c1ccccc1`, the “viability change, negative = cytotoxic” value was 11.8% (inactive). With `O=C1c2ccccc2C(=O)c2cc(O)ccc21` the “viability change, negative = cytotoxic” value was -15.8% (inactive). For `CCCCOCCOC(=O)COc1cc(Cl)c(Cl)cc1Cl`, the “viability change, negative = cytotoxic” value was 0.187% (inactive). In the case of `CC(C)COC(=O)c1ccc(N)cc1`, the “viability change, negative = cytotoxic” value is reported as 18.3% [at 42.5 µM] (inactive). For `COc1cc(C(=O)NCc2ccc(OCCN(C)C)cc2)cc(OC)c1OC`, the “viability change, negative = cytotoxic” value was 8.05% [at 42.5 µM] (inactive). In the case of `Cc1ccnc(NS(=O)(=O)c2ccc(N)cc2)n1`, the “viability change, negative = cytotoxic” value is reported as 9.47% [at 42.5 µM] (inactive). With `COC(=O)C1=C(C)NC(C)=C(C(=O)OC(C)C)C1c1cccc2nonc12` (stereo not given) the “viability change, negative = cytotoxic” value was -22.4% [at 42.5 µM] (inactive). In the case of `NCCCC[C@H](N[C@@H](CCc1ccccc1)C(=O)O)C(=O)N1CCC[C@H]1C(=O)O`, the “viability change, negative = cytotoxic” value is reported as 2.65% [at 42.5 µM] (inactive). For `O=C(c1ccccc1O)c1ccccc1O`, the “viability change, negative = cytotoxic” value was -14.4% (inactive). With `NC(=O)Cc1cccc2ccccc12` the “viability change, negative = cytotoxic” value was -1.01% (inactive). For `C=C(C)C(=O)OCCOCCOCCOCCOC(=O)C(=C)C`, the “viability change, negative = cytotoxic” value was -0.827% (inactive). In the case of `CC12CCC(C(=O)C1=O)C2(C)C` (stereo not given), the “viability change, negative = cytotoxic” value is reported as 3.12% (inactive). With `COc1cc(C)nc(-n2nc(C)cc2OC)n1` the “viability change, negative = cytotoxic” value was 0.201% [at 42.5 µM] (inactive). With `CCCC[N+](C)(CCCC)CCCC` the “viability change, negative = cytotoxic” value was 3.71% (inactive).

System: not listed separately
Assay: qHTS assay to identify small molecule antagonists of the estrogen related receptor signaling pathway with the pleiotropic PPARgamma coactivator (PGC) from Tox21 10K library (AID 1224841; call rule not given here; note: actives are mostly falling curves and most rising ones were filed inactive; nearly all actives have a fitted effect of over 50% in size; note: potency is the fitted concentration of half-maximal effect)
Conditions: PGC/ERR reporter cell line, ONE-Glo luciferase, 18 h; series mostly up to 92.4 µM; activity, negative = inhibition: at the top concentration
Procedure, shortened: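 Compound exposure ran 18 hours at 37 C in PGC/ERR cells (2,000/well) that had first rested 6 hours in a 37 C/5% CO2 incubator. Luciferase activity was then detected with One-Glo after a 30-minute room-temperature step.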
For `CC1(C)OC[C@@H](COC(=O)CCc2ccc(OC[C@@H](O)CNCCNC(=O)N3CCOCC3)cc2)O1`, the “activity, negative = inhibition” value was 0.309% [at 42.5 µM] (inactive). For `COCCOC[C@H](CC1(C(=O)NC2CCC(C(=O)O)CC2)CCCC1)C(=O)Oc1ccc2c(c1)CCC2` (stereo not given in full), the “activity, negative = inhibition” value was 0.568% (inactive). For `CN(C)CCCCCCN(C)C`, the “activity, negative = inhibition” value was 4.13% (inactive). In the case of `CCCO[Si](OCCC)(OCCC)OCCC`, the “activity, negative = inhibition” value is reported as -0.111% (inactive). With `CCOC(=O)c1ccccc1` the “activity, negative = inhibition” value was 0.408% (inactive). For `COc1cc2c(cc1OC)-c1cc3ccc(OC)c(OC)c3c[n+]1CC2`, the Potency was 34.7 µM (active). For `CCOc1ccccc1OCC`, the “activity, negative = inhibition” value was -12.8% (inactive). In the case of `CC(C)COC(=O)c1ccc(N)cc1`, the “activity, negative = inhibition” value is reported as 82.7% [at 42.5 µM] (inactive). In the case of `Cc1ccnc(NS(=O)(=O)c2ccc(N)cc2)n1`, the “activity, negative = inhibition” value is reported as 0.57% [at 42.5 µM] (inactive). In the case of `COC(=O)C1=C(C)NC(C)=C(C(=O)OC(C)C)C1c1cccc2nonc12` (stereo not given), the “activity, negative = inhibition” value is reported as -21% [at 42.5 µM] (inactive). For `CCCCCCCCCC[N+](C)(C)[O-]`, the “activity, negative = inhibition” value was -4.8% (inactive). For `COc1cc(C)nc(-n2nc(C)cc2OC)n1`, the “activity, negative = inhibition” value was 4.4% [at 42.5 µM] (inactive). For `O=Cc1cccc(Br)c1`, the “activity, negative = inhibition” value was 9.64% (inactive).
